Bioassay records deposited in PubChem BioAssay by National Center for Advancing Translational Sciences (NCATS).
Hits are enriched below; roughly 9.3% of the tested compounds scored in any of these assays.
FLuc modulator – firefly luciferase modulation, counter-screen for miR-21 project; AID 588342; hit rate 6.9% among 360,000; purified FLuc, Km substrates, luminescence inhibition; Potency, µM (doses to about 57.5 µM), inactives show top-dose activity change, negative = inhibition, actives largely listed as inhibitors;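 further: plate controls were vehicle for no effect and reference inhibitor for full effect; nearly all actives have a fitted effect of over 55% in size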
Target sequence (P08659 whole entry, looked up): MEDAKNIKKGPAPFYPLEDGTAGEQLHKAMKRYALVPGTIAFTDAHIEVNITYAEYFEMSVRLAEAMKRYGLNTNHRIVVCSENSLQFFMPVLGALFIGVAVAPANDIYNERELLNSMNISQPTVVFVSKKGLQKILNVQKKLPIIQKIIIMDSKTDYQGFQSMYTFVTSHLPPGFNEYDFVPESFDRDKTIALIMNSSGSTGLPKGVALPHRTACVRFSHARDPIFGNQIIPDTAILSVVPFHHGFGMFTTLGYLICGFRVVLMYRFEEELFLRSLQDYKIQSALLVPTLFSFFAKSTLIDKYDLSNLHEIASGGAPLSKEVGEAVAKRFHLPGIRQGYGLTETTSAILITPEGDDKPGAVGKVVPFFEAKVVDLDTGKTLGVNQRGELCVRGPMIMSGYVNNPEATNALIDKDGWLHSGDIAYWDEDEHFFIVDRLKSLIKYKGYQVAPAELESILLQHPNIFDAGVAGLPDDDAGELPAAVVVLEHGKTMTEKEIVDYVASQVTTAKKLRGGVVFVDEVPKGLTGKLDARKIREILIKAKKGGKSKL
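Purified P. pyralis luciferase, 10 nM final, with Km-level 10 uM D-luciferin and 10 uM ATP in 50 mM Tris acetate pH 7.5, 10 mM Mg acetate, 0.01% Tween-20, 0.05% BSA; 6-point qHTS titration about 60 µM downward; luminescence read.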
ELG1 genotoxic – inducers of genotoxicity in HEK293T ELG1-luciferase cells; Potency, µM (doses to about 46 µM), for inactives: top-dose activity change, positive = activation, hits mostly activators; AID 504466; hit rate 1.3% among 330,000; HEK293T ELG1-luciferase reporter, luminescence, 16 h; further: % of control where 0% means no effect; nearly all actives have a fitted effect of over 60% in size
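DMSO vehicle served as control against compound-treated ELG1-luciferase HEK293T cells; exposure lasted 16 hr at 37 °C and 5% CO2, followed by ONE-Glo luminescence detection after 30 min.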
Rab9 promoter act – Rab9 promoter activation; Huh7 Rab9 promoter-luciferase reporter, luminescence, 24 h; Potency, µM (top dose mostly 9.22 µM), inactives show at the top dose activation, negative = inhibition, hits mostly activators; hit rate 2.8% among 320,000; AID 485297; further: % of control where 0% means no effect; nearly all actives have a fitted effect of over 60% in size
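Huh7 reporter line, Rab9 promoter upstream of luciferase. Compound exposure 24 h at 37 °C in reduced-serum medium with 10% FBS. Read-out: luminescence.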
SMN2 splice enh – enhancers of SMN2 splice variant expression. hit rate 2.8% among 210,000. Potency, µM (highest dose often 46.1 µM), for inactives: at the top dose activity change, positive = activation, actives largely listed as activators. HEK293 SMN2-luciferase splicing reporter, luminescence, 30-36 h; further: % of control where 0% means no effect; nearly all actives have a fitted effect of over 55% in size
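qHTS luciferase splicing reporter: luminescence rises when SMN2 exon 7 is included in transfected HEK293 cells. Compound exposure lasted 30-36 h at 37C, with 4.5 mM final sodium butyrate as control, followed by a ONE-Glo read.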
ELG1 repair inh – inhibitors of ELG1-dependent DNA repair in HEK293T cells. HEK293T ELG1-luciferase reporter, luminescence, 16 h; DNA damage induced by 5-fluorouridine. Potency, µM (doses to about 46.1 µM), inactives show at the top dose activity change, negative = inhibition, most hits filed as inhibitors. hit rate 2.3% among 330,000; further: on the % scale 0 is the no-effect control and ±100 the full control effect; nearly all actives have a fitted effect of over 55% in size
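5-Fluorouridine DNA damage + compound/DMSO, 2,000 cells/well, 16 h, 37 °C/5% CO2. ONE-Glo, 30 min RT, luminescence. Readout = decrease in reporter signal.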
NPC1 prom act – NPC1 promoter activation; hit rate 2.4% among 320,000; AID 485313; Huh7 NPC1 promoter luciferase reporter, 24 h; Potency, µM (doses to about 9.22 µM), for the others: top-dose activation, usual class: activators; further: % of control where 0% means no effect; nearly all actives have a fitted effect of over 60% in size
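Luciferase expression driven by the NPC1 promoter was measured in stably transfected Huh7 cells after a 24 h compound incubation, using a luciferase reagent and a luminescence read.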
An asterisk follows results filed as active; ? = inconclusive; · = no result given; [ ] = remark or other dose. The call rests on the fitted dose curve; in most records, active means well fitted curve in the direction sought with a large enough effect; inconclusive means small, poorly fitted or top-dose-only effect, or another doubt; inactive means no such curve, though single readings can be large; an effect the other way counts as inactive or inconclusive. Potency means the concentration at half of the fitted maximal effect.

SMILES	FLuc modulator	ELG1 genotoxic	Rab9 promoter act	SMN2 splice enh	ELG1 repair inh	NPC1 prom act
CC(Oc1ccc(F)cc1)C(=O)Nc1cc(C(F)(F)F)ccc1-n1cncn1 (stereo unspecified)	6.1%	1.7%	-0.9%	·	-0.3%	-5.8%
Cc1cc(/C=N/NC(=O)c2cccc(N(C)C)c2)c(C)n1-c1cc(C(=O)O)cc(C(=O)O)c1	23.9µM*	?	?	?	?	16.6%
CCOC(=O)c1nc(N/N=C/c2ccccc2)sc1Br	7.57µM*	1.5%	20.1%	·	24.0%	20.6%
COc1cccc(OCc2nc3ncc(Br)cc3[nH]2)c1	-18.9%	?	11.5%	?	?	-7.9%
Cc1cccc(C(=O)N/N=C/c2ccc3c(c2)OCO3)n1	?	6.3%	6.8%	-0.7%	20.7%	7.1%
CCOC(=O)C1CCN(C(=O)CCc2ccc(S(=O)(=O)NCC(C)C)cc2)CC1	0.1%	-5.0%	-5.7%	·	-3.6%	-5.8%
COc1ccc(C(=O)COC(=O)CNC(=O)C2CCCCC2)c(OC)c1	?	3.7%	-0.8%	-18.7%	6.3%	7.2%
O=C(N/N=C/c1ccc(-c2ccccc2)o1)c1ccccc1O	5.36µM*	0.2%	18.6%	·	?	11.0%
CCOC(=O)CCCCCCCCCCCCC1C=CCC1 (stereo unspecified)	·	·	·	1.8%	·	·
COc1cc(NC(=O)c2cc(OC)c(OC)c(OC)c2)c(OC)cc1NC(=O)CN1CCCCC1	13.5µM*	0.8%	-0.5%	7.7%	?	-2.1%
O=c1cc(-c2ccccc2Cl)oc2c(Br)ccc(O)c12	12µM*	?	3.55µM*	10µM*	?	?
O=C(NC(=S)Nc1ccccc1)c1ccc(Br)o1	13.5µM*	?	?	22.4µM*	?	?
COC(c1ccccc1)c1nnc(CCC(=O)N(C)CCOc2ccccc2)o1 (stereo unspecified)	26.9µM*	?	27.9%	12.1%	?	17.3%
O=C(OCc1c(F)cccc1Cl)c1cccc(S(=O)(=O)N2CCOCC2)c1	1.1%	0.9%	-3.6%	·	-4.2%	-3.8%
Clc1ccc(-c2nc(C3CCCCC3)no2)cc1	4.78µM*	11.8%	3.16µM*	?	?	3.16µM*
O=C(N/N=C/c1ccccn1)c1sc2ccccc2c1Cl	9.53µM*	?	-1.3%	·	?	-1.3%
Nc1c(S(=O)(=O)O)cc(S(=O)(=O)O)c2ccc(N=Nc3ccccc3)c(O)c12	·	·	·	-8.7%[9.22 µM]	·	·
Cc1ccc(NC(=O)C2C(=O)N(CCO)C3(C)CC2c2ccccc2O3)cc1 (stereo unspecified)	-0.9%	9.6%	19.1%	?	?	7.1%
Cc1ccsc1/C=N/NC(=O)Nc1ccccc1	2.69µM*	?	1.58µM*	15.8µM*	?	3.16µM*
Cn1c(=O)n(C)c2cc(/C=N/NC(=O)c3ccc(Cl)cc3)ccc21	-0.9%	4.6%	2.3%	·	?	-4.9%
O=C(CSc1nnc2ccccn12)NNC(=O)c1ccc(Cl)cc1	-6.9%	-2.2%	-3.6%	-6.6%	-2.5%	-1.6%
CCN(c1ccc(NC(=O)COC(=O)/C=C/c2cccs2)cc1)C(C)C	-18.5%	-1.9%	1.7%	4.7%	2.6%	-6.3%
C=CCn1c2ccccc2c(=O)c2cc(C#CC3(O)CCCCC3)ccc21	0.757µM*	?	0.708µM*	·	?	1.26µM*
Cc1ccc(CNC(=O)CS(=O)(=O)Cc2nc(-c3ccc(C)cc3)oc2C)cc1	1.9%	-1.7%	-4.9%	·	-12.8%	-1.2%
COc1cc(/C=C/C(=O)c2ccc3c(c2)OCO3)cc(OC)c1OC	·	-13.0%	-28.8%	·	16.4µM*	-4.7%
SMILES	FLuc modulator	ELG1 genotoxic	Rab9 promoter act	SMN2 splice enh	ELG1 repair inh	NPC1 prom act
CCC(C)NC(=O)Cn1c(-c2ccccc2)cc(C(C)=O)c1C (stereo unspecified)	-0.2%	-8.1%	-4.4%	15.4%	-1.8%	-0.4%
COc1ccc2cc(C(=O)Nc3ccccc3)sc(=O)c2c1OC	7.7%	16.3%	28.6%	18.8%	?	-0.8%
Cc1cc(C(=O)CSc2nc3ccccc3[nH]2)c(C)n1Cc1ccco1	0.757µM*	?	0.501µM*	?	?	0.708µM*
NC(=O)c1cn(-c2ccccc2)nc1-c1cc2ccccc2oc1=O	2.5%	1.5%	-4.2%	-5.6%	-0.1%	-1.4%
CCc1ccc(NC(=O)CSc2ccc(-c3cccs3)nn2)cc1	-10.9%	·	·	·	·	·
CC1Cc2nc(SCC(=O)Nc3ccc4c(c3)OCO4)n(CCc3ccccc3)c(=O)c2S1 (stereo unspecified)	-2.6%	-4.2%	-0.9%	7.3%	13µM*	3.3%
CCN(CC)c1ccc(C=C2C(=O)OC3(CCCC3)OC2=O)cc1	?	4.7%	-2.4%	-1.3%	?	-1.3%
Cc1c(C(=O)O)sc(S(=O)(=O)N2CCN(C(=O)Cc3ccc(F)cc3)CC2)c1C(=O)O	·	2.5%	0.2%	·	2.8%	-2.5%
COc1ccc(CNC(=O)c2ccc3c(c2)N(C)C(=O)CS3=O)cc1 (stereo unspecified)	-2.0%	-4.3%	-1.6%	-2.9%	-5.0%	-3.5%
CC1=C([N+](=O)[O-])C(c2ccc3c(c2)OCO3)N(C)C(=O)N1C (stereo unspecified)	6.7%	3.2%	0.0%	·	-7.6%	0.6%
COC(=O)CC1(C(=O)OC)Oc2ccc(Br)cc2C(=O)N1c1cc(Cl)cc(Cl)c1 (stereo unspecified)	1.7%	-3.5%	-2.3%	·	?	-1.8%
Cc1ccc(C(=O)c2oc3nc(C)cc(C)c3c2N)cc1	13.5µM*	1.7%	-10.1%	-4.0%	13.5%	-0.5%
COCCCNC(=O)c1cc2c(-c3cccc(OC)c3)nn(C)c2s1	-9.5%	-1.4%	3.4%	-7.4%	11.6µM*	-1.6%
CSc1ccc(NC(=O)NCc2ccccc2)cc1	?	?	4.47µM*	·	?	4.47µM*
O=C(c1ccccc1)c1ccc(OC(=O)C2CCCCC2)cc1	13.5µM*	1.5%	-5.4%	·	18.3%	0.5%
CC1=NOC(=O)/C1=C\c1ccc(-c2ccc(Cl)cc2Cl)o1	5.36µM*	-0.1%	-2.2%	-7.4%	-16.5%	-13.3%
NC(=O)c1ccc(NC(=O)COC(=O)/C=C/c2ccc3c(c2)OCO3)cc1	12µM*	7.2%	3.3%	·	5.9%	2.2%
Cc1noc(-c2ccc(-c3noc(-c4ccc(F)cc4)n3)cc2)n1	-6.2%	·	·	·	·	·
